PubChem BioAssay (NCI)
Where “and” joins values, the source holds several entries; their conditions need not be identical. Equal entries are not always repeated. The panel holds about 79,000 compounds, 15% with a hit somewhere; the sample as a whole holds those more often. Calls of active or inactive are those of the source. No stated cut-off is given here; in the data, active means growth inhibition above about 70%; inactive means the rest.

Key:
[1] = NCI Yeast Anticancer Drug Screen. Data for the rad50 strain (AID 155);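 further: 0% = growth of vehicle-only cultures of the same strain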; settings: S. cerevisiae rad50 strain growth inhibition; at 50.0 µM; hits give high values
How it was run: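 Yeast carrying a defined DNA repair defect were exposed to test compounds, and growth was compared with vehicle-treated controls to give percent inhibition.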

[2] = NCI Yeast Anticancer Drug Screen. Data for the mec2-1 strain (AID 157); settings: S. cerevisiae mec2-1 strain, at 50.0 µM, hits give high values
How it was run: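 Strain: mec2-1 (DNA repair/cell cycle alteration). Compound exposure, then growth measured; inhibition expressed relative to vehicle.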

[3] = NCI Yeast Anticancer Drug Screen. Data for the sgs1 mgt1 strain (AID 161);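 further: 0% = growth of cultures given vehicle only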; settings: S. cerevisiae sgs1 mgt1 strain, at 50.0 µM, hits give high values
How it was run: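 Mutant yeast exposed to compound; growth scored against vehicle-only wells.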

[4] = NCI Yeast Anticancer Drug Screen. Data for the cln2 rad14 strain (AID 165);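 further: 0% = growth equal to vehicle treated cultures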; settings: S. cerevisiae cln2 rad14 strain, at 50.0 µM, hits give high values
How it was run: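 Compounds are applied to the cln2 rad14 yeast strain, and growth is then compared with that of vehicle-treated cultures to give inhibition.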

[5] = NCI Yeast Anticancer Drug Screen. Data for the bub3 strain (AID 167); settings: S. cerevisiae bub3 mutant strain, at 50.0 µM, hits give high values
How it was run: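 Compounds were applied to a genetically altered yeast strain carrying a cell-cycle control defect. Growth inhibition was scored against vehicle-treated controls.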

[6] = NCI Yeast Anticancer Drug Screen. Data for the mlh1 rad18 strain (AID 175); settings: S. cerevisiae mlh1 rad18 strain growth inhibition; at 50.0 µM; hits give high values
How it was run: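 Read-out is yeast growth inhibition, calculated against vehicle-only controls. The compound was applied to a strain engineered with DNA damage repair alterations.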

Measured: growth inhibition

CCOP(=O)(Oc1ccc([N+](=O)[O-])cc1)c1cccc(Br)c1 (centres undefined)
inactive: [1] 41.5% | [2] 19.5% | [3] 54% | [4] 41.3% | [5] 38.5% | [6] 25%

COc1cc(CC(C)N)ccc1O (centres undefined)
inactive: [1] 7.9% | [2] -9.4% | [3] -14.2% | [4] -46.4% | [5] 21.6% | [6] -18.4%

Cc1cc(N(CCCl)CCCl)ccc1C=Nc1ccc(F)cc1[N+](=O)[O-]
inactive: [1] 4.3% | [2] 3.1% | [3] 2.65% | [4] 1.65% | [5] -8.45% | [6] 18.7%

[Se]=[Nb]=[Se]
inactive: [1] -5.8% | [2] -6.55% | [3] -18.3% | [4] -5.1% | [5] -27.1% | [6] -28.5%

NC(=O)Cc1nn[nH]n1
inactive: [1] -16.4% | [2] -13.8% | [3] -27.1% | [4] 5.95% | [5] -7.35% | [6] -21.9%

C/C=C1/CC(C)C(C)(O)C(=O)OCC2CCN3CCC(OC1=O)C23 (centres undefined)
inactive: [1] 13.5% | [2] -1.75% | [3] 6.8% | [4] 8.05% | [5] 23.1% | [6] 18.4%

Nc1ccc(Cl)c(C(F)(F)F)c1
inactive: [1] 0.85% | [2] -16.6% | [3] -12.1% | [4] -18.4% | [5] -1% | [6] 2.6%

O=C(O)COc1nc(Cl)c(Cl)cc1Cl
inactive: [1] 3.3% | [2] 6% | [3] 12.5% | [4] -1.75% | [5] 15.6% | [6] 1.15%

c1ccc(-c2ccc([As](c3ccccc3)c3ccccc3)cc2)cc1
inactive: [1] 11.4% | [2] 4.5% | [3] 19.6% | [4] 3.85% | [5] 7.6% | [6] 11.8%

CCC1(/C(C)=C/C(C)C)C(=O)NC(=O)NC1=O
inactive: [1] 15.8% and 16.3% | [2] 12.8% and 4.6% | [3] 1% and 6.15% | [4] 8.8% and -11.4% | [5] 4.65% and 2.35% | [6] 4.15% and 5.05%

CC(C)CCCC(C)C1CCC2C3CC=C4CC(OC(=O)CN5CC5)CCC4(C)C3CCC12C (centres undefined)
inactive: [1] -0.3% | [2] -2.65% | [3] -4.85% | [4] -6.85% | [5] 18.8% | [6] 3.2%

C=C[CH2][Sn]([CH2]C=C)([c]1ccccc1)[c]1ccccc1
inactive: [1] 47.6% | [2] 18.6% | [3] 28.8% | [4] 6.7% | [5] -7.55% | [6] 16.4%

CC(C)(C)[Si](C)(C)OC(=O)CCCc1ccc(N(CCCl)CCCl)cc1
inactive: [1] 12.1% | [2] -9.9% | [3] -10.2% | [4] 9.4% | [5] -21.7% | [6] -47.1%

Cc1cc(NN=O)nc(C)n1
inactive: [1] -3.05% | [2] -4.05% | [3] -1.35% | [4] -14.4% | [5] -1.8% | [6] 5.7%

CCOC(=O)C1Oc2ccc([N+](=O)[O-])c3c2C1(O)CCC3 (centres undefined)
inactive: [1] 7.2% | [2] 1.3% | [3] 5.8% | [4] 26.6% | [5] -8.8% | [6] -6.65%

CCC1(c2c(F)c(F)c(N)c(F)c2F)CCC(=O)NC1=O (centres undefined)
inactive: [1] -11.9% | [2] -6.25% | [3] -1% | [4] 16.4% | [5] -16.4% | [6] 1.6%

NCCC1CCc2[nH]c3ccccc3c2C1 (centres undefined)
inactive: [1] -7.3% | [2] -6.1% | [3] -0.5% | [4] -52.4% | [5] -15.3% | [6] -8.15%

O=C([O-])C(F)(F)F.O=[N+]([O-])O.[Co+3].[NH2-].[NH2-].[NH2-].[NH2-].[NH2-]
inactive: [1] 5.25% | [2] 2% | [3] 7.7% | [4] -5.65% | [5] 5% | [6] 39.6%

[CH3][Sn]1([CH3])[c]2ccccc2Oc2cccc[c]21
inactive: [1] -11.9% | [2] 1.65% | [3] 4.7% | [4] -1.2% | [5] 33.5% | [6] -17.6%

CO[C@H]1Nc2c(ccc(C)c2O)C(=O)N2C=C(/C=C/C(N)=O)C[C@@H]12
active: [1] 89.2% | [2] 91.5% | [3] 90% | [4] 90.2% | [5] 90.3% | [6] 87.3%

CO[C@@]12[C@@H]3N[C@@H]3CN1C1=C(C(=O)C(NCC3CCCO3)=C(C)C1=O)[C@@H]2COC(N)=O (some centres undefined)
inactive: [1] 24.9% | [2] 16.6% | [3] 6.25% | [4] 17.1% | [5] 3.95% | [6] 23.6%

CC(CC(C)(C)[N-]CC[O-])=NCCO.O=[N+]([O-])O.[Cu+2]
inactive: [1] 10.7% | [2] 20.2% | [3] -5.7% | [4] -0.05% | [5] 26.2% | [6] 18.7%

CN(C)C(=O)C(Cl)Cl
inactive: [1] -0.75% | [2] 7.3% | [3] -4% | [4] -7.25% | [5] 12.8% | [6] 2.25%

O=C([CH-]C(=O)C(F)(F)F)c1ccco1.O=C([CH-]C(=O)C(F)(F)F)c1ccco1.O=C([CH-]C(=O)C(F)(F)F)c1ccco1.[Ru+3]
inactive: [1] 8.2% | [2] -11% | [3] -19.6% | [4] -11.6% | [5] 1.95% | [6] 11.7%

CCN(CC)C(=O)CCN1CC1
inactive: [1] 10.4% | [2] -0.65% | [3] 12.3% | [4] 19.5% | [5] 5.1% | [6] -1.25%

CC(=O)OC1CC2(C)C3(CO3)C1OC1C=C(C)C(=O)C(O)C12CO (centres undefined)
inactive: [1] -10.4% | [2] -3.95% | [3] 2.75% | [4] 26.5% | [5] 8.7% | [6] 11.3%

CN(N=O)C(=O)NC1CCCCC1
inactive: [1] -18.6% | [2] -0.25% | [3] -1.25% | [4] -4.45% | [5] -1.95% | [6] 13.8%

CC(CC(C)(C)C)C(=O)Cl (centres undefined)
inactive: [1] 7.85% | [2] -2.7% | [3] 5.35% | [4] 10.9% | [5] 4.15% | [6] 23.4%

COC[C@]12CN(C=O)[C@H]3C4[C@H](OC)[C@H]1C3([C@@H](OC)C[C@H]2O)[C@@H]1C[C@@]2(O)[C@H](OC(=O)c3ccccc3)[C@@H]1[C@]4(OC(C)=O)[C@@H](O)[C@@H]2OC
inactive: [1] 9.45% | [2] 14.4% | [3] -13.8% | [4] -2.2% | [5] 0.2% | [6] 25.6%

O=C1CC(c2ccccc2)n2cccc21 (centres undefined)
inactive: [1] 8.1% | [2] 2.2% | [3] 4.85% | [4] 24.8% | [5] -8.95% | [6] -27.8%

CC(O)CCC(=O)c1ccoc1 (centres undefined)
inactive: [1] 6.4% | [2] 10.7% | [3] 1.45% | [4] 8.15% | [5] 14.3% | [6] -71.7%

CCOC(=O)/C=C1\Nc2ccccc2C(c2ccccc2)=NC1OC(C)=O (centres undefined)
inactive: [1] 39.1% | [2] -20.6% | [3] 22.6% | [4] 23.6% | [5] -13.7% | [6] -9%

C=C(C)[C@H]1CN[C@H](C(=O)O)[C@H]1CC(=O)O
inactive: [1] -5.6% | [2] -5% | [3] -6.15% | [4] -19.9% | [5] -6.5% | [6] 5.05%

O=c1c2ccccc2oc2ccccc12 (tested in a mixture with another compound)
inactive: [1] 18.9% | [2] 17.7% | [3] 11.7% | [4] 10.2% | [5] 23.2% | [6] 17.1%

CC(CC(C#N)(c1ccccc1)c1ccccc1)N1CCCCC1 (centres undefined)
inactive: [1] 27.6% | [2] 14% | [3] -22.9% | [4] 12.1% | [5] 33.5% | [6] 27.4%

CC(C)SP(=S)(SC(C)C)SC(C)C
inactive: [1] 8% | [2] -10.1% | [3] 8.3% | [4] -20.4% | [5] 4.15% | [6] 17.1%

COc1ccc(CC2c3cc(OC)c(OC)cc3CCN2C)cc1OC (centres undefined)
inactive: [1] -3.6% and -11.2% | [2] -5.2% and -18.4% | [3] -8.1% and -8.4% | [4] -5% and 13.1% | [5] 12.7% and -3.45% | [6] 8.4% and 1.7%

CNC(=S)P(c1ccccc1)c1ccccc1
inactive: [1] 9.4% | [2] 15.2% | [3] 7.1% | [4] 22.4% | [5] 13.4% | [6] 10.4%

Cc1nc2cccc(F)c2c(=O)n1-c1nnc(C2CC2)s1
inactive: [1] -28.6% | [2] -23.5% | [3] -20.2% | [4] 13.5% | [5] -41.2% | [6] -9.05%
